Pol iota inh – DNA polymerase iota (human) inhibition. Potency, µM (series often up to 115 µM), actives largely listed as inhibitors. actives 1% (n = 390,000). Pol iota fluorescent replication assay, 10 min. AID 588590. Q9UNA4
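Fluorescent replication assay read twice, at 0 min and 10 min after adding 50 nM (final) substrate. Enzyme (10 nM) and compounds were first incubated 15 min at room temperature; enzyme-free buffer wells were negative controls.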
FEN1 inhibitor – inhibitors of human flap endonuclease 1; actives 0.35% (n = 390,000); P39748; Recombinant FEN1 flap cleavage, fluorescence, 15 min; Potency, µM (highest dose often 114 µM), usual class: inhibitors; also: nearly all actives have a fitted effect of over 65% in size
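FEN1 at 10 nM, compound pretreatment for 15 min (room temperature), 50 nM final substrate to initiate; endpoint reads at 0 and 15 min; DMSO-only plates used as vehicle background.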
WRN inhibitor – WRN helicase (human) inhibition | AID 651768 | Q14191 | actives 0.46% (n = 360,000) | Potency, µM (highest dose often 114 µM), hits mostly inhibitors | WRN helicase unwinding, fluorescent forked duplex, kinetic; also: nearly all actives have a fitted effect of over 55% in size
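Enzyme (20 nM final) and test compound sit together 15 min at room temperature before substrate addition. Substrate is a single-forked duplex oligonucleotide (100 nM) labelled with fluorophore and quencher, with 2 mM ATP; helicase unwinding raises red fluorescence, read kinetically.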
Pol kappa inh – blocks human DNA polymerase kappa activity; Potency, µM (top dose mostly 107 µM), usual class: inhibitors; purified Pol kappa, fluorescent DNA synthesis assay, 10 min; AID 588579; actives 0.53% (n = 400,000)
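Enzyme at 10 nM met test compounds for 15 min at room temperature. Substrate addition (50 nM final) began the reaction, which was monitored by fluorescence at 0 and 10 min.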
POLH inh – inhibitors of human DNA polymerase eta; Q9Y253; recombinant Pol eta, fluorescent DNA replication assay; Potency, µM (titrated, usually from 114 µM), usual class: inhibitors; actives 1.2% (n = 390,000)
Target sequence (Q9Y253 whole entry, looked up): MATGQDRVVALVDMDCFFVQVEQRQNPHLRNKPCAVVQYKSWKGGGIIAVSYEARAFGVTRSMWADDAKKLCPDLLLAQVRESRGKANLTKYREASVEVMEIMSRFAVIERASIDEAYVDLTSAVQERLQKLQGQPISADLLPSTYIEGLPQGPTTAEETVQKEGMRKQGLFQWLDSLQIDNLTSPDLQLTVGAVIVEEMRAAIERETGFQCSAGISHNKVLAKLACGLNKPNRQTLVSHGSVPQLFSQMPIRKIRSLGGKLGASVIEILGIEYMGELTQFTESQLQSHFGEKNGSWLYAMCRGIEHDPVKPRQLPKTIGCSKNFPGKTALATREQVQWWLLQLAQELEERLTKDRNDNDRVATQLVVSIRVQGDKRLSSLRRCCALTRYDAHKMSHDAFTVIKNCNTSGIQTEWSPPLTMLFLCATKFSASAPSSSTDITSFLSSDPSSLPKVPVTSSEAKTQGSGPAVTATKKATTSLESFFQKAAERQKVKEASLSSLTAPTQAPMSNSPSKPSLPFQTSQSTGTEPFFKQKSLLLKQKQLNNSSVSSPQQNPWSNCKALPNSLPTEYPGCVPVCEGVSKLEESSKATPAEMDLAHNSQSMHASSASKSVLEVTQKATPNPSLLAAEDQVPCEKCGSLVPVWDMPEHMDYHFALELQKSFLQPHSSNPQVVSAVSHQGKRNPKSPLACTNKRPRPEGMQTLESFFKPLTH
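Fluorescent replication assay: 50 nM final substrate added after a 15 min room-temperature compound preincubation with 10 nM enzyme. Signal taken at 0 min and again at 10 min.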
Pol beta inh – inhibitors of human DNA polymerase beta. P06746. Pol beta primer extension/strand displacement, fluorescence kinetic. Potency, µM (titrated, usually from 114 µM), actives largely listed as inhibitors. actives 1.3% (n = 340,000)
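Pol beta (10 nM) and compounds were preincubated 15 min at room temperature, then 50 nM substrate (final) started primer extension/strand displacement. Reads were taken at 0 and 10 min; concentration-response data were fitted to a four-parameter Hill equation.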
A number is an active result; 0 = inactive; ? = inconclusive; - = no result given; [ ] = remark or other dose. Most compounds without a hit are left out; they make up all but 2.4% or so of the library. Calls follow the shape of the dose curve; as a rule, active = well fitted curve in the direction sought with a large enough effect; inconclusive = small, poorly fitted or top-dose-only effect, or another doubt; inactive = no such curve, though single readings can be large; an effect the other way counts as inactive or inconclusive.

SMILES | Pol iota inh | FEN1 inhibitor | WRN inhibitor | Pol kappa inh | POLH inh | Pol beta inh
O=C(Nc1ccc2c(c1)CCC2)c1ccc(F)c(S(=O)(=O)N2CCOCC2)c1 | 0 | 0 | 0 | 0 | 0 | 0
Cc1[nH]n(-c2ccccc2)c(=O)c1C(C[N+](=O)[O-])c1ccc(Br)cc1 (centres undefined) | 0 | 0 | ? | 0 | 0 | 0
COc1ccc(-c2csc(NC(=O)c3cccc(N4C(=O)CCC4=O)c3)n2)cc1C | 0 | 0 | 0 | 0 | 0 | 0
Cc1c(C(=O)O)cccc1-c1ccc(/C=C2/NC(=O)N(c3ccccc3)C2=O)o1 | ? | 0 | 0 | ? | 22.4µM | 17.8µM
OCc1cn(-c2ccccc2)nn1 | 0 | 0 | 0 | 0 | 0 | 0
O=C(CS(=O)(=O)c1c[nH]c2ccccc12)Nc1ccc2c(c1)OCCO2 | 0 | 0 | 0 | 0 | 0 | 0
O=C(CSc1ncnc2nc[nH]c12)Nc1nnc(SCc2ccc(Cl)c(Cl)c2)s1 | ? | 0 | ? | 0 | ? | 39.8µM
COc1cc(OC)c(NC2=CC(=O)C(=O)c3ccccc32)cc1Cl | 0 | 0 | 0 | 0 | ? | 0
COc1ccc(Cc2nn3c(Cn4nnc5ccccc54)nnc3s2)cc1 | ? | 0 | 0 | 0 | ? | 35µM
CCOCCCn1c(SCc2nc3sc(C(=O)O)c(C)c3c(=O)[nH]2)nnc1-c1ccc(Cl)cc1 | 0 | 0 | 0 | 0 | 0 | 0
COc1cc(/C=N/NC(N)=O)ccc1OC(=O)c1cccs1 | 0 | 0 | 0 | 0 | 0 | 0
NCCCNCCCCNCCCNC(=O)CCc1ccc(O)cc1 | - | - | - | 0[12 µM] | - | -
O=C(CCCN1C(=O)c2ccccc2C1=O)Nc1sc2c(c1C(=O)NCc1ccco1)CCC2 | ? | 0 | 0 | 0 | 0 | 20µM
CCCCCCC[n+]1ccc(/C=C/c2c(C)[nH]c3ccccc23)cc1 | 0 | ? | - | 0 | - | -
Cc1ccc(OCC(=O)Nc2cc(C(=O)O)cc(C(=O)O)c2)cc1C | 0 | 0 | 79.4µM | 0 | 0 | 0
O=C(Nc1cccc(S(=O)(=O)N2CCOCC2)c1)c1ccc2ccccc2n1 | 0 | 0 | 0 | 0 | 0 | 0
COCCn1c(Cc2ccccc2)nnc1SCC(=O)NC1CCCCC1 | 0 | 0 | 0 | 0 | 0 | 0
O=C(O)c1cc(N/N=C/c2c(O)ccc3ccccc23)ccc1Cl | ? | ? | 0[11.6 µM] | ? | ? | 79µM
O=C(CSc1ncnc2scc(-c3ccccc3)c12)N1CCN(Cc2ccc3c(c2)OCO3)CC1 | ? | 0 | 0 | 0 | ? | 15.8µM
CC[N+](CC)(CC)c1ccc(/C=C/c2ccnc3ccccc23)cc1 | ? | ? | - | 45µM | - | -
COc1ccccc1N=Nc1c(O)[nH]c2ccc(Br)cc12 | 0 | 0 | 0 | 0 | 0 | 0
O=C(O)CCCNc1cc(N2CCC3(CC2)OCCO3)c2noc3c2c1C(=O)c1ccccc1-3 | - | - | - | - | - | 11.2µM
CCOc1cc(C2Nc3cccc4cccc(c34)N2)ccc1O | ? | ? | 0 | 0 | 79.4µM | 0
CCOC(=O)c1c(SCC(=O)Nc2nc3ccc(C)cc3s2)nc(=O)[nH]c1C | 89.1µM | 0 | - | 0 | 0 | ?
O=c1[nH]c(Cc2ccccn2)nc2scc(-c3ccc(Cl)cc3)c12 | 0 | 0 | 0 | 0 | 0 | 0
SMILES | Pol iota inh | FEN1 inhibitor | WRN inhibitor | Pol kappa inh | POLH inh | Pol beta inh
COc1cc(Cl)c(C)cc1NC(=O)c1ccccc1NC(=O)CN1CCN(C(C)=O)CC1 | - | - | 0 | - | 0 | -
CCN(CC)c1ccc(/C=C/c2sc3ccccc3[n+]2CCCCI)cc1 | 50µM | ? | - | ? | - | -
O=C(Nc1nnc(SCC(=O)N2CCOCC2)s1)C1CC(=O)N(c2ccccc2)C1 (centres undefined) | 0 | 0 | 0 | 0 | 0 | 0
Cc1nn2c(=O)cc(COC(=O)c3ccccc3NC(=O)C(C)C)nc2s1 | 0 | 0 | - | 0 | 79µM | 0
C=Cc1ccc(Cn2c(C(=O)O)c(CNC3CCCCC3)c3ccc(OC)cc32)cc1 | ? | 0 | - | 0 | ? | 35µM
CCCNC(=S)N1CCN(C(c2ccccc2)c2ccccc2)CC1 | 0 | ? | 0 | 0 | ? | 56µM
C/C(=N\NC(=O)c1cc2ccccc2cc1O)c1ccc(C)o1 | ? | 0 | 0 | 0 | 0 | 79.4µM
CCC(C)NC(=O)Cn1c(=O)n(Cc2ccc(C(=O)NCc3ccc(C)cc3)cc2)c(=O)c2ccccc21 (centres undefined) | 0 | 0 | - | 0 | ? | 20µM
C=C(C)CSCc1nc2ccccc2[nH]1 | 0 | 0 | 0 | 0 | 0 | 0
COC/C=C/C1=CC2=CC(=O)C(C)(OC(=O)c3cnc4ccccc4n3)C(=O)C2=CN1c1ccccc1 (centres undefined) | ? | 0 | 0 | 79µM | 25µM | ?
O=C(CSc1nc2cc(Cl)ccc2s1)NC(=O)NCc1ccco1 | 0 | 0 | ? | ? | 35µM | 45µM
Cc1ccc(C)c(N2CCN(C(c3ccc(F)cc3)c3nnc(-c4ccccc4)o3)CC2)c1 (centres undefined) | 89µM | ? | - | ? | 0 | 0
C(=C\c1ccc2ccccc2n1)/c1ccccc1 | 0 | 0 | 0 | 0 | 0 | 0
CCN(CC)c1ccc2c(-c3ccc(S(=O)(=O)O)cc3S(=O)(=O)[O-])c3ccc(=[N+](CC)CC)cc-3oc2c1 | - | ? | - | ? | - | 5µM
Cc1ccc(C(=O)N2CCCC(CCC(=O)N3CCN(c4ccccn4)CC3)C2)cc1C (centres undefined) | 0 | 0 | 0 | 0 | 0 | 0
NC(=O)C[C@H]1NC(=O)[C@H](CCC(=O)O)NC(=O)c2cc([N+](=O)[O-])cc(I)c2NCCC[C@@H](C(N)=O)NC1=O | ? | 0 | 0 | ? | 35µM | 0
Cc1cccc(N2CC(C(=O)Nc3nnc(SCC(=O)N4CCOCC4)s3)CC2=O)c1 (centres undefined) | ? | 0 | 0[11.6 µM] | 0 | 44.7µM | 28.2µM
O=C(N/N=C/c1ccccc1O)c1cc(=O)[nH]c2ccccc12 | - | - | - | - | - | 0
Cc1ccc(/C=C(/C#N)C(=O)NC(=O)Oc2ccccc2)cc1 | 0 | 0 | 0 | 0 | 0 | 0
CC(=O)Nc1ccc(/C=C/c2sc3ccccc3[n+]2CCCCI)cc1 | 79µM | ? | - | 45µM | - | -
CCN1CC2([N+](=O)[O-])C=CC(=O)C([N+](=O)[O-])(C1)C2CC(=O)c1ccccc1 (centres undefined) | ? | 0 | 0 | 0 | 25µM | 0
O=C(NCCc1ccccc1)C(c1ccncc1)N(C(=O)c1csnn1)C1CC1 (centres undefined) | 0 | 0 | 0 | 0 | 0 | 0
CCOc1ccc(Nc2cc(C)c3ccccc3n2)cc1 | 0 | 0 | 0 | 0 | 0 | 0
Cc1ccc(NC(=O)COC(=O)c2ccc(Br)o2)cc1S(=O)(=O)N1CCCCC1 | 0 | 0 | 0 | 0 | 0 | -
C(=N\N=C\c1ccccc1)/c1ccccc1 | 0 | 0 | 0 | 0 | 0 | 0
NC(=O)SCC(=O)Nc1ccc(Cl)c(Cl)c1 | ? | 0 | ? | 0 | 0 | 0

Compound activity deposited in PubChem BioAssay by National Center for Advancing Translational Sciences (NCATS).
